Compounds with a hit are over-represented: about 6.8% of the library has one in this group of screens.
Pf Dd2 inh: P. falciparum Dd2 growth inhibitors, primary screen, SYBR Green fluorescence, single dose replicates | 72 h; hits give low values | activity change, % at 10 µM | 94,000 compounds, 2.3% hits; in the data active = activity change below about -80%; inconclusive = no clear call, values can overlap the other calls
C diff growth: C. difficile growth inhibitors, primary screen, HTS. Clostridium difficile clinical isolate growth, OD600, 24 h; hits give low values. growth activity, negative = inhibition, % at 16 µg/mL (by protocol). 86,000 compounds, 0.25% hits. AID 1259249, 2017;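 active = mean growth activity at or below -80% and every replicate also at or below -80%; inconclusive = mean at or below -80% but some replicate above -80%; inactive = mean growth activity above -80%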
T cruzi growth: T. cruzi intracellular proliferation inhibitors, primary screen, cell-based, beta-gal Tulahuen parasites, NIH3T3 host, luminescence. T. cruzi beta-gal in NIH3T3, GalScreen luminescence, 90 h. inhibition, % at 8.34 µM. 77,000 compounds, 5.9% hits. AID 624255, 2012;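 active = mean inhibition above about 93%, with at least 55% of replicates each passing it, limit read from the data, passing the limit was not always enough; inconclusive = only one of those two conditions holds; inactive = neither condition holds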
A number is an active result.

`C[C@H]1CN([C@@H](C)CO)S(=O)(=O)c2ccc(C#Cc3ccncc3)cc2O[C@@H]1CN(C)S(=O)(=O)c1ccccc1` gave Pf Dd2 inh -93.1, C diff growth inactive and T cruzi growth inactive.
C[C@@H]1CN([C@H](C)CO)C(=O)c2cc(NS(=O)(=O)c3ccccc3)ccc2O[C@H]1CN(C)C(=O)Nc1ccccc1 was read as Pf Dd2 inh inactive, C diff growth inactive and T cruzi growth inactive.
Screening COc1ccc(S(=O)(=O)N(C)C[C@H]2OCCCC[C@H](C)Oc3ccc(NS(=O)(=O)c4cccs4)cc3C(=O)N([C@H](C)CO)C[C@H]2C)cc1 returned Pf Dd2 inh -81, C diff growth inactive and T cruzi growth inactive.
O=C(O)C[C@@H]1C[C@H]2c3cc(NC(=O)Nc4ccccc4F)ccc3O[C@H]2[C@@H](CO)O1 was read as Pf Dd2 inh inactive and C diff growth inactive.
`Cc1ccc(S(=O)(=O)N(C)C[C@H]2Oc3cc(C#Cc4ccncc4)ccc3S(=O)(=O)N([C@@H](C)CO)C[C@@H]2C)cc1` gave Pf Dd2 inh -86.0, C diff growth inactive and T cruzi growth inactive.
For Cc1ccc(S(=O)(=O)N(C)C[C@@H]2Oc3cc(C#Cc4ccncc4)ccc3S(=O)(=O)N([C@@H](C)CO)C[C@H]2C)cc1 the results were Pf Dd2 inh -81.4, C diff growth inactive and T cruzi growth inactive.
CCCC#Cc1cnc2c(c1)C(=O)N([C@H](C)CO)C[C@H](C)[C@@H](CN(C)CCC)O2 was read as Pf Dd2 inh inactive, C diff growth inactive and T cruzi growth inactive.
CN1c2ccc(C3=CCCCC3)cc2[C@H]2[C@H](CCN2C(=O)C2CC2)[C@@H]1CO was read as Pf Dd2 inh -89 and C diff growth inactive.
O=C(O)CCCCCCC(=O)Nc1ccc(C2OC(CSCCO)CC(c3ccccc3)O2)cc1 (stereo unspecified) was read as C diff growth inactive.
CO[C@H]1CN(C)C(=O)c2ccc(NC(=O)C3CC3)cc2OC[C@H](C)N(C(=O)c2ccccn2)C[C@@H]1C was read as Pf Dd2 inh inactive and C diff growth inactive.
`C[C@@H]1CN([C@@H](C)CO)C(=O)c2cccc(NC(=O)Nc3ccc(F)cc3)c2O[C@@H]1CN(C)Cc1ccc(-c2ccccc2)cc1` gave Pf Dd2 inh inactive, C diff growth -93.2 and T cruzi growth inactive.
`C[C@@H]1CN([C@@H](C)CO)C(=O)c2cccc(NC(=O)Nc3ccccc3)c2O[C@@H]1CN(C)Cc1ccc(C(=O)Nc2ccccc2N)cc1` gave Pf Dd2 inh -94, C diff growth inactive and T cruzi growth inactive.
C[C@@H]1CCCCO[C@@H](CN(C)Cc2ccc(Cl)c(Cl)c2)[C@H](C)CN([C@H](C)CO)C(=O)c2cc(NC(=O)Nc3ccc4c(c3)OCO4)ccc2O1 was read as Pf Dd2 inh -87.5, C diff growth inactive and T cruzi growth inactive.
For C[C@H]1CN([C@@H](C)CO)C(=O)c2cccc(NS(=O)(=O)c3cccs3)c2O[C@@H]1CN(C)S(=O)(=O)c1ccc(Cl)cc1 the results were Pf Dd2 inh inactive, C diff growth inactive and T cruzi growth inactive.
For Cc1noc(C)c1S(=O)(=O)N(C)C[C@@H]1OCCCC[C@@H](C)Oc2ccc(NS(=O)(=O)c3ccc(Cl)cc3)cc2C(=O)N([C@H](C)CO)C[C@@H]1C the results were Pf Dd2 inh inactive, C diff growth inactive and T cruzi growth inactive.
C[C@H](CO)N1C[C@H](C)[C@@H](CN(C)C(=O)Nc2cc(F)ccc2F)Oc2cc(-c3cccc(C#N)c3)ccc2S1(=O)=O was read as Pf Dd2 inh inactive.
COc1ccc2c3c(n(C)c2c1)[C@H](CO)N(C(=O)C1CC1)CC31CCN(Cc2cccc(F)c2)CC1 was read as Pf Dd2 inh inactive and C diff growth inactive.
`COc1ccc(NC(=O)Nc2ccc3c(c2)C(=O)N([C@@H](C)CO)C[C@@H](C)[C@@H](CN(C)Cc2ccc(Cl)c(Cl)c2)O3)cc1` gave Pf Dd2 inh inactive and T cruzi growth inactive.
For C[C@@H]1CCCCO[C@H](CN(C)C(=O)NC2CCCCC2)[C@H](C)CN([C@@H](C)CO)C(=O)c2cc(NS(=O)(=O)c3cccs3)ccc2O1 the results were Pf Dd2 inh inactive, C diff growth inactive and T cruzi growth inactive.
Screening CNC[C@H]1Oc2ncc(C#Cc3cccc(OC)c3)cc2C(=O)N([C@H](C)CO)C[C@H]1C returned Pf Dd2 inh -83.4, C diff growth inactive and T cruzi growth inactive.
CCCNC(=O)C[C@H]1C[C@H]2c3cc(NS(=O)(=O)c4ccccc4)ccc3O[C@H]2[C@@H](CO)O1 was read as Pf Dd2 inh inactive, C diff growth inactive and T cruzi growth inactive.
For Cc1noc(C)c1NC(=O)Nc1ccc2c(c1)C(=O)N([C@H](C)CO)C[C@H](C)[C@@H](CN(C)S(=O)(=O)c1ccc(Cl)cc1)OCCCC[C@H](C)O2 the results were Pf Dd2 inh inactive, C diff growth inactive and T cruzi growth inactive.
Screening CCCC(=O)Nc1ccc2c(c1)OC[C@H](C)N(C(=O)C1CCCC1)C[C@@H](C)[C@@H](OC)CN(C)C2=O returned Pf Dd2 inh inactive and T cruzi growth inactive.
Screening C[C@@H]1CCCCO[C@H](CN(C)Cc2ccccc2)[C@@H](C)CN([C@@H](C)CO)C(=O)c2cc(NC(=O)c3ccccc3)ccc2O1 returned Pf Dd2 inh inactive, C diff growth inactive and T cruzi growth inactive.
`CCCN1C[C@H](C)[C@H](OC)CN(C)C(=O)c2cc(NC(=O)c3ccccc3)ccc2OC[C@H]1C` gave Pf Dd2 inh inactive, C diff growth inactive and T cruzi growth inactive.
For C[C@H](CO)N1C[C@H](C)[C@@H](CN(C)Cc2ccccc2)Oc2cc(/C=C/c3ccccc3)ccc2S1(=O)=O the results were Pf Dd2 inh inactive, C diff growth inactive and T cruzi growth inactive.
Screening C[C@H](CO)N1C[C@H](C)[C@@H](CN(C)C(=O)C2CC2)Oc2ncc(C#Cc3cccc(F)c3)cc2C1=O returned Pf Dd2 inh inactive, C diff growth inactive and T cruzi growth inactive.
For CN1C(=O)c2cc(NC(=O)c3cccs3)ccc2OC[C@@H]2O[C@H](CC(=O)N3CCOCC3)CC[C@@H]21 the results were Pf Dd2 inh inactive, C diff growth inactive and T cruzi growth inactive.
`Cc1noc(C)c1S(=O)(=O)Nc1ccc2c(c1)CC(=O)N([C@H](C)CO)C[C@@H](C)[C@@H](CN(C)Cc1ccc(-c3ccccc3)cc1)O2` gave Pf Dd2 inh inactive, C diff growth inactive and T cruzi growth inactive.
COc1ccc(S(=O)(=O)Nc2ccc3c(c2)CC(=O)N([C@@H](C)CO)C[C@@H](C)[C@@H](CN(C)C(=O)NC2CCCCC2)O3)cc1 was read as Pf Dd2 inh inactive, C diff growth inactive and T cruzi growth inactive.
Screening COc1ccc(C#Cc2cnc3c(c2)C(=O)N([C@H](C)CO)C[C@H](C)[C@H](CN(C)S(=O)(=O)c2ccccc2)O3)cc1OC returned Pf Dd2 inh inactive, C diff growth inactive and T cruzi growth inactive.
`COc1cccc(S(=O)(=O)N2CCCCN3[C@@H](CO)[C@@H](c4ccc(C#CCC(C)C)cc4)[C@@H]3C2)c1` gave Pf Dd2 inh -84.4, C diff growth inactive and T cruzi growth inactive.

High-throughput results (PubChem)
